Among the data in the supplement of paper PMC10646978 are NF-kB reporter, IRF reporter and viability score values, retold here.

Holding throughout (settings): modulator concentration 10 µM
The test system of assay [1] is RAW-Dual (murine macrophage reporter line). Put plainly: NF-kB reporter (SEAP) activity fold change vs agonist alone; higher = enhanced NF-kB activity. In short, it runs like this: (§1)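 RAW-Dual murine macrophage reporter cells were seeded at 50 000 per well in 384-well plates and pre-incubated 1 hour at 37 °C with compound pin-transferred to 10 μM final. After 1 hour, a PRR agonist was added and cells incubated overnight. Supernatant NF-κB (SEAP, QUANTI-Blue, 620 nm absorbance) and IRF (Lucia luciferase, QUANTI-Luc, luminescence) signals were divided by the mean agonist-only control on the same plate to give fold change. Two replicate plates were averaged, with errors by propagation.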

Assay [2] has the same test system. In words: IRF reporter (Lucia luciferase) activity fold change vs agonist alone; higher = enhanced IRF activity. Summed up:
as §1

For assay [3] the test system is unchanged. Put plainly: viability score (confluency relative to resting cells, overnight) (fraction); higher = more viable, active = viable (0.7 or more). Summed up: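 A compound met the cutoff when both of two confluency masks exceeded 70% of resting cells. Those masks were made with IncuCyte software from IncuCyte images of RAW-Dual macrophages treated overnight at 10 μM final. This is the basis of the viability score, which is confluency relative to resting cells.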

Setting [4] is: agonist: CpG ODN 1826 0.5 ug/mL.

± gives the standard deviation.

Take `Cc1c(Cl)cccc1S(=O)(=O)NCc1ccnc(N2CCCC2=O)c1`: the NF-kB reporter in assay [1] (setting [4]) worked out at 1.01 ± 0.055; in assay [1] (agonist: LPS 0.1 ug/mL) it was 1.03 ± 0.094; in assay [1] (agonist: MPLA […]), 0.92 ± 0.043. Also, the IRF reporter in assay [2] (agonist: 3'3'-cGAMP 10 ug/mL) turned out to be 0.993 ± 0.057; in assay [2] (agonist: LPS 0.1 ug/mL) it was 1.07 ± 0.079; in assay [2] (agonist: MPLA […]), 1.03 ± 0.093. In addition, the viability score in assay [3] was 0.957 (active).

Regarding `O=C(Oc1coc(CSc2ncccn2)cc1=O)c1ccc([N+](=O)[O-])cc1`, the NF-kB reporter in assay [1] (setting [4]) came to 0.972 ± 0.16; in assay [1] (agonist: LPS 0.1 ug/mL) it was 1.15 ± 0.13; in assay [1] (agonist: MPLA […]) it was 1.03 ± 0.15. Further, the results for the IRF reporter in assay [2] (agonist: 3'3'-cGAMP 10 ug/mL), in assay [2] (agonist: LPS 0.1 ug/mL) and in assay [2] (agonist: MPLA […]) were 0.996 ± 0.03, 1 ± 0.22 and 1.03 ± 0.1, respectively. Moreover, the viability score in assay [3] was 0.986 (active).

`CCc1c(C)[nH]c2c1C(=O)C(CN1CCOCC1)CC2` (configuration not stated) [Prestw-1035]: the NF-kB reporter came to 1.2 ± 0.1 in assay [1] (setting [4]), 0.92 ± 0.07 in assay [1] (agonist: LPS 0.1 ug/mL) and 0.934 ± 0.027 in assay [1] (agonist: MPLA […]). Also, the IRF reporter in assay [2] (agonist: 3'3'-cGAMP 10 ug/mL) was 1.03 ± 0.04; in assay [2] (agonist: LPS 0.1 ug/mL), 0.925 ± 0.049; in assay [2] (agonist: MPLA […]), 0.959 ± 0.11. In addition, the viability score in assay [3] is 1 (active).

For the compound `COc1ccc2c(C)nc(Nc3nc(C)cc(-c4ccccc4)n3)nc2c1`, the NF-kB reporter worked out at 0.791 ± 0.079 in assay [1] (setting [4]), 0.879 ± 0.065 in assay [1] (agonist: LPS 0.1 ug/mL) and 1.07 ± 0.1 in assay [1] (agonist: MPLA […]). Moreover, the figures for the IRF reporter in assay [2] (agonist: 3'3'-cGAMP 10 ug/mL), in assay [2] (agonist: LPS 0.1 ug/mL) and in assay [2] (agonist: MPLA […]) were 0.914 ± 0.043, 1.28 ± 0.12 and 1.37 ± 0.17, respectively. Besides, the viability score in assay [3] is 1.03 (active).

Take `CC(=NOCON=C(C)c1ccc(Cl)c(Cl)c1)c1ccc(Cl)c(Cl)c1`: the NF-kB reporter in assay [1] (setting [4]) turned out to be 0.944 ± 0.057; in assay [1] (agonist: LPS 0.1 ug/mL), 0.993 ± 0.086; in assay [1] (agonist: MPLA […]) it was 0.936 ± 0.07. Further, the IRF reporter was 0.974 ± 0.034 in assay [2] (agonist: 3'3'-cGAMP 10 ug/mL), 1.38 ± 0.14 in assay [2] (agonist: LPS 0.1 ug/mL) and 1.18 ± 0.1 in assay [2] (agonist: MPLA […]). Further, the viability score in assay [3] is 1.01 (active).

As to `COc1ccc(C(=O)NCCOc2cc(C)cc(C)c2)cc1OC`, the NF-kB reporter in assay [1] (setting [4]) came out at 1.48 ± 0.12; in assay [1] (agonist: LPS 0.1 ug/mL), 1 ± 0.056; in assay [1] (agonist: MPLA […]) it was 0.827 ± 0.062. The IRF reporter in assay [2] (agonist: 3'3'-cGAMP 10 ug/mL) came out at 1.02 ± 0.045; in assay [2] (agonist: LPS 0.1 ug/mL), 1.42 ± 0.19; in assay [2] (agonist: MPLA […]), 1.03 ± 0.21. Also, the viability score in assay [3] is 1.01 (active).

As to `O=C(NCc1cccc(Cl)c1)c1cnc2n(c1=O)CCS2`, the NF-kB reporter in assay [1] (setting [4]) was 1.03 ± 0.11; in assay [1] (agonist: LPS 0.1 ug/mL), 1.02 ± 0.1; in assay [1] (agonist: MPLA […]), 0.974 ± 0.054. For the same compound, the IRF reporter in assay [2] (agonist: 3'3'-cGAMP 10 ug/mL) stood at 0.976 ± 0.035; in assay [2] (agonist: LPS 0.1 ug/mL) it was 1.04 ± 0.054; in assay [2] (agonist: MPLA […]), 1.09 ± 0.19. For the same compound, the viability score in assay [3] is 0.999 (active).

With `O=C(C=Cc1ccccc1)c1ccc(OC2OC(CO)C(O)C(O)C2O)cc1O` (configuration not stated), the NF-kB reporter in assay [1] (setting [4]) was 1.18 ± 0.068; in assay [1] (agonist: LPS 0.1 ug/mL), 1.03 ± 0.082; in assay [1] (agonist: MPLA […]) it was 0.94 ± 0.07. The results for the IRF reporter in assay [2] (agonist: 3'3'-cGAMP 10 ug/mL), in assay [2] (agonist: LPS 0.1 ug/mL) and in assay [2] (agonist: MPLA […]) were 1.02 ± 0.039, 1.32 ± 0.087 and 1.2 ± 0.17, respectively. Moreover, the viability score in assay [3] was 0.986 (active).

Consider `Cc1cc(C)n(N=Cc2c[nH]c3ccccc23)c(=O)c1C#N`, for which the NF-kB reporter in assay [1] (setting [4]) was found to be 1.08 ± 0.18; in assay [1] (agonist: LPS 0.1 ug/mL), 0.963 ± 0.099; in assay [1] (agonist: MPLA […]), 1.02 ± 0.096. The IRF reporter in assay [2] (agonist: 3'3'-cGAMP 10 ug/mL) was 1.03 ± 0.032; in assay [2] (agonist: LPS 0.1 ug/mL) it was 1.4 ± 0.24; in assay [2] (agonist: MPLA […]), 1.6 ± 0.23. In addition, the viability score in assay [3] is 1.03 (active).

Take `Cc1c(C(=O)Nc2ccc(N3C[C@@H](C)O[C@@H](C)C3)nc2)cccc1-c1ccc(OC(F)(F)F)cc1`: the NF-kB reporter was determined as 1.25 ± 0.17 in assay [1] (setting [4]), 1.13 ± 0.2 in assay [1] (agonist: LPS 0.1 ug/mL) and 1.64 ± 0.18 in assay [1] (agonist: MPLA […]). Further, the IRF reporter is 0.412 ± 0.024 in assay [2] (agonist: 3'3'-cGAMP 10 ug/mL), 1.13 ± 0.13 in assay [2] (agonist: LPS 0.1 ug/mL) and 1.37 ± 0.1 in assay [2] (agonist: MPLA […]). Moreover, the viability score in assay [3] was 0.824 (active).

As to `Fc1ccc(CN2CCc3c([nH]c4ccccc34)C2)cc1`, the NF-kB reporter in assay [1] (setting [4]) stood at 0.756 ± 0.07; in assay [1] (agonist: LPS 0.1 ug/mL) it was 0.707 ± 0.059; in assay [1] (agonist: MPLA […]), 1.4 ± 0.12. The IRF reporter in assay [2] (agonist: 3'3'-cGAMP 10 ug/mL) is 0.64 ± 0.039; in assay [2] (agonist: LPS 0.1 ug/mL), 0.974 ± 0.091; in assay [2] (agonist: MPLA […]), 2.77 ± 0.34. In addition, the viability score in assay [3] was 0.126 (inactive).

For the compound `CC[C@@H]1C(=O)N(C)c2cnc(Nc3ccc(C(=O)N[C@H]4CC[C@H](N5CCN(CC6CC6)CC5)CC4)cc3OC)nc2N1C(C)C`, the NF-kB reporter in assay [1] (setting [4]) worked out at 0.553 ± 0.077; in assay [1] (agonist: LPS 0.1 ug/mL) it was 1.22 ± 0.31; in assay [1] (agonist: MPLA […]) it was 4.21 ± 0.23. Moreover, the IRF reporter in assay [2] (agonist: 3'3'-cGAMP 10 ug/mL) came to 0.0547 ± 0.0068; in assay [2] (agonist: LPS 0.1 ug/mL), 0.0624 ± 0.0084; in assay [2] (agonist: MPLA […]), 0.138 ± 0.012. The viability score in assay [3] is 0.018 (inactive).

Consider `O=C(NN=Cc1cccc(Cl)c1Cl)c1cc(O)cc(O)c1`, for which the NF-kB reporter in assay [1] (setting [4]) came to 1.02 ± 0.084; in assay [1] (agonist: LPS 0.1 ug/mL), 0.918 ± 0.092; in assay [1] (agonist: MPLA […]) it was 1.07 ± 0.1. Further, the IRF reporter in assay [2] (agonist: 3'3'-cGAMP 10 ug/mL) was 0.934 ± 0.079; in assay [2] (agonist: LPS 0.1 ug/mL), 1.19 ± 0.22; in assay [2] (agonist: MPLA […]), 1.3 ± 0.22. Moreover, the viability score in assay [3] is 1.04 (active).

`COc1ccc2cc(CCC(C)=O)ccc2c1`: the figures for the NF-kB reporter in assay [1] (setting [4]), in assay [1] (agonist: LPS 0.1 ug/mL) and in assay [1] (agonist: MPLA […]) were 1.23 ± 0.19, 1.19 ± 0.56 and 1.06 ± 0.11, respectively. The values for the IRF reporter in assay [2] (agonist: 3'3'-cGAMP 10 ug/mL), in assay [2] (agonist: LPS 0.1 ug/mL) and in assay [2] (agonist: MPLA […]) were 0.931 ± 0.03, 1.18 ± 0.45 and 1.2 ± 0.098, respectively. Besides, the viability score in assay [3] was 0.95 (active).

With `CC(O)C(=O)O.CN1CCN(c2ccc3nc(-c4c(N)c5c(F)cccc5[nH]c4=O)[nH]c3c2)CC1`, the results for the NF-kB reporter in assay [1] (setting [4]), in assay [1] (agonist: LPS 0.1 ug/mL) and in assay [1] (agonist: MPLA […]) were 0.167 ± 0.011, 0.107 ± 0.0086 and 0.294 ± 0.019, respectively. For the same compound, the IRF reporter in assay [2] (agonist: 3'3'-cGAMP 10 ug/mL) is 2.41 ± 0.23; in assay [2] (agonist: LPS 0.1 ug/mL), 0.434 ± 0.076; in assay [2] (agonist: MPLA […]) it was 0.506 ± 0.084. In addition, the viability score in assay [3] was 0.966 (active).

Consider `COc1ccc(C2=NN(C(=O)c3ccc(Br)cc3)C(c3nc4ccccc4[nH]3)C2)cc1` (configuration not stated), for which the NF-kB reporter in assay [1] (setting [4]) was 0.994 ± 0.087; in assay [1] (agonist: LPS 0.1 ug/mL), 1.1 ± 0.12; in assay [1] (agonist: MPLA […]), 0.867 ± 0.07. Besides, the IRF reporter was found to be 0.92 ± 0.049 in assay [2] (agonist: 3'3'-cGAMP 10 ug/mL), 1.16 ± 0.092 in assay [2] (agonist: LPS 0.1 ug/mL) and 1.1 ± 0.34 in assay [2] (agonist: MPLA […]). Further, the viability score in assay [3] is 0.986 (active).
